# Source: PMC8384837, “Expanding the binding specificity for RNA recognition by a PUF domain”
# Changes are numbered by the printed parent chain.
# How the values were obtained:
# Test in all cases: yeast three-hybrid, YBZ-1, SC-Leu-His + 0.5 mM 3-AT, 4 days
# Conditions in all cases: tags: N-Gal4 AD-HA kept; label: inside an RPR1-promoter hybrid RNA with tandem MS2 sites; ssRNA
# PUM1 PUF domain R8-PWI = PUM1 PUF domain R8-PWI (Homo sapiens, UniProt Q14671 828-1176, N1122P;Y1123W;Q1126I)
# How it was run: (§1)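 Sequencing with Illumina followed PCR amplification of the repeat regions from transformants grown four days on SC-Leu (input) or SC-Leu-His + 0.5 mM 3-AT (selection). The transformants were strain YBZ-1 with a LexA–MS2 coat fusion and a HIS3 reporter, carrying Pumilio-1 PUF domain libraries and matching RNA elements. The interaction score is the log change in variant frequency from input to selection, computed in log2 with a pseudocount of 1 for absent variants.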
# PUM1 PUF domain R2-PFQ = PUM1 PUF domain R2-PFQ (Homo sapiens, UniProt Q14671 828-1176, N899P;Y900F)
# How it was run: as §1
# PUM1 PUF domain R5-LHD = PUM1 PUF domain R5-LHD (Homo sapiens, UniProt Q14671 828-1176, C1007L;R1008H;Q1011D)
# How it was run: as §1
# PUM1 PUF domain R4-EHG = PUM1 PUF domain R4-EHG (Homo sapiens, UniProt Q14671 828-1176, N971E;Q975G)
# How it was run: as §1
# PUM1 PUF domain R4-SRG = PUM1 PUF domain R4-SRG (Homo sapiens, UniProt Q14671 828-1176, N971S;H972R;Q975G)
# How it was run: as §1
# PUM1 PUF domain R4-FNM = PUM1 PUF domain R4-FNM (Homo sapiens, UniProt Q14671 828-1176, N971F;H972N;Q975M)
# How it was run: as §1
# PUM1 PUF domain R6-VFK = target: T1, PUM1 PUF domain R6-VFK (Homo sapiens, UniProt Q14671 828-1176, N1043V;Y1044F;Q1047K)
# T1 sequence: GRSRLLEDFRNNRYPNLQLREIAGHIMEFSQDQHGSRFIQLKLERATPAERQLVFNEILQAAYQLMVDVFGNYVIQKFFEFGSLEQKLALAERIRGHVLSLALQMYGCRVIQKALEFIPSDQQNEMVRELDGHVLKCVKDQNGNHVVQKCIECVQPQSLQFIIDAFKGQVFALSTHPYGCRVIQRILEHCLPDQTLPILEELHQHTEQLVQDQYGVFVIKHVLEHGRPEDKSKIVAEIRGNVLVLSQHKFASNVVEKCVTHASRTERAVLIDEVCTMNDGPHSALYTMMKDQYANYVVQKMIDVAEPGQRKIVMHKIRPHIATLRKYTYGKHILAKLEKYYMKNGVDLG
# How it was run: as §1
# PUM1 PUF domain R3-SCP = PUM1 PUF domain R3-SCP (Homo sapiens, UniProt Q14671 828-1176, C935S;R936C;Q939P)
# How it was run: as §1
# PUM1 PUF domain R3-RVN = PUM1 PUF domain R3-RVN (Homo sapiens, UniProt Q14671 828-1176, C935R;R936V;Q939N)
# How it was run: as §1
# PUM1 PUF domain R3-FRR = PUM1 PUF domain R3-FRR (Homo sapiens, UniProt Q14671 828-1176, C935F;Q939R)
# How it was run: as §1
# PUM1 PUF domain R3-GIR = PUM1 PUF domain R3-GIR (Homo sapiens, UniProt Q14671 828-1176, C935G;R936I;Q939R)
# How it was run: as §1
# PUM1 PUF domain R3-RPD = PUM1 PUF domain R3-RPD (Homo sapiens, UniProt Q14671 828-1176, C935R;R936P;Q939D)
# How it was run: as §1
# PUM1 PUF domain R5-LKL = PUM1 PUF domain R5-LKL (Homo sapiens, UniProt Q14671 828-1176, C1007L;R1008K;Q1011L)
# How it was run: as §1
# PUM1 PUF domain R7-RRH = PUM1 PUF domain R7-RRH (Homo sapiens, UniProt Q14671 828-1176, S1079R;N1080R;E1083H)
# How it was run: as §1
# PUM1 PUF domain R7-ISS = PUM1 PUF domain R7-ISS (Homo sapiens, UniProt Q14671 828-1176, S1079I;N1080S;E1083S)
# How it was run: as §1
# PUM1 PUF domain R3-AAE = PUM1 PUF domain R3-AAE (Homo sapiens, UniProt Q14671 828-1176, C935A;R936A;Q939E)
# How it was run: as §1
# PUM1 PUF domain R3-TRC = PUM1 PUF domain R3-TRC (Homo sapiens, UniProt Q14671 828-1176, C935T;Q939C)
# How it was run: as §1
# PUM1 PUF domain R6-SFK = target: T2, PUM1 PUF domain R6-SFK (Homo sapiens, UniProt Q14671 828-1176, N1043S;Y1044F;Q1047K)
# T2 sequence: T1 sequence with V216S
# How it was run: as §1
# PUM1 PUF domain R3-LYI = PUM1 PUF domain R3-LYI (Homo sapiens, UniProt Q14671 828-1176, C935L;R936Y;Q939I)
# How it was run: as §1
# PUM1 PUF domain R4-RMQ = PUM1 PUF domain R4-RMQ (Homo sapiens, UniProt Q14671 828-1176, N971R;H972M)
# How it was run: as §1
sequence,measurement,setting,value
GGCUAGAACUAGUGGAUCCCCCGGCGCCCGGCGGCUCGAGCCCGGGUAAGCGUAAAUAGUCUGCAUGCCGCCGGGCGCCAUGCCUGCAGGUCGACUCUAGAAAACAUG,binding signal,PUM1 PUF domain R8-PWI,4.09 log2 enrichment (interaction score)
GGCUAGAACUAGUGGAUCCCCCGGCGCCCGGCGGCUCGAGCCCGGGUAAGUGUAAAAAGUCUGCAUGCCGCCGGGCGCCAUGCCUGCAGGUCGACUCUAGAAAACAUG,binding signal,PUM1 PUF domain R2-PFQ,4.24 log2 enrichment (interaction score)
GGCUAGAACUAGUGGAUCCCCCGGCGCCCGGCGGCUCGAGCCCGGGUAAGUGUGAAUAGUCUGCAUGCCGCCGGGCGCCAUGCCUGCAGGUCGACUCUAGAAAACAUG,binding signal,PUM1 PUF domain R5-LHD,2.82 log2 enrichment (interaction score)
GGCUAGAACUAGUGGAUCCCCCGGCGCCCGGCGGCUCGAGCCCGGGUAAGUGUACAUAGUCUGCAUGCCGCCGGGCGCCAUGCCUGCAGGUCGACUCUAGAAAACAUG,binding signal,PUM1 PUF domain R4-EHG,2.82 log2 enrichment (interaction score)
same,binding signal,PUM1 PUF domain R4-SRG,0.54 log2 enrichment (interaction score)
same,binding signal,PUM1 PUF domain R4-FNM,2.87 log2 enrichment (interaction score)
GGCUAGAACUAGUGGAUCCCCCGGCGCCCGGCGGCUCGAGCCCGGGUAAGUGAAAAUAGUCUGCAUGCCGCCGGGCGCCAUGCCUGCAGGUCGACUCUAGAAAACAUG,binding signal,PUM1 PUF domain R6-VFK,8.43 log2 enrichment (interaction score)
GGCUAGAACUAGUGGAUCCCCCGGCGCCCGGCGGCUCGAGCCCGGGUAAGUGUAUAUAGUCUGCAUGCCGCCGGGCGCCAUGCCUGCAGGUCGACUCUAGAAAACAUG,binding signal,PUM1 PUF domain R4-SRG,1.37 log2 enrichment (interaction score)
same,binding signal,PUM1 PUF domain R4-FNM,3.46 log2 enrichment (interaction score)
GGCUAGAACUAGUGGAUCCCCCGGCGCCCGGCGGCUCGAGCCCGGGUAAGUGUAAUUAGUCUGCAUGCCGCCGGGCGCCAUGCCUGCAGGUCGACUCUAGAAAACAUG,binding signal,PUM1 PUF domain R3-SCP,3.31 log2 enrichment (interaction score)
same,binding signal,PUM1 PUF domain R3-RVN,4.09 log2 enrichment (interaction score)
same,binding signal,PUM1 PUF domain R3-FRR,2.42 log2 enrichment (interaction score)
same,binding signal,PUM1 PUF domain R3-GIR,1.55 log2 enrichment (interaction score)
same,binding signal,PUM1 PUF domain R3-RPD,3.79 log2 enrichment (interaction score)
GGCUAGAACUAGUGGAUCCCCCGGCGCCCGGCGGCUCGAGCCCGGGUAAGUGUCAAUAGUCUGCAUGCCGCCGGGCGCCAUGCCUGCAGGUCGACUCUAGAAAACAUG,binding signal,PUM1 PUF domain R5-LKL,4 log2 enrichment (interaction score)
GGCUAGAACUAGUGGAUCCCCCGGCGCCCGGCGGCUCGAGCCCGGGUAAGUCUAAAUAGUCUGCAUGCCGCCGGGCGCCAUGCCUGCAGGUCGACUCUAGAAAACAUG,binding signal,PUM1 PUF domain R7-RRH,4.29 log2 enrichment (interaction score)
GGCUAGAACUAGUGGAUCCCCCGGCGCCCGGCGGCUCGAGCCCGGGUAAGUUUAAAUAGUCUGCAUGCCGCCGGGCGCCAUGCCUGCAGGUCGACUCUAGAAAACAUG,binding signal,PUM1 PUF domain R7-RRH,5.13 log2 enrichment (interaction score)
same,binding signal,PUM1 PUF domain R7-ISS,3.84 log2 enrichment (interaction score)
GGCUAGAACUAGUGGAUCCCCCGGCGCCCGGCGGCUCGAGCCCGGGUAAGUGUAAGUAGUCUGCAUGCCGCCGGGCGCCAUGCCUGCAGGUCGACUCUAGAAAACAUG,binding signal,PUM1 PUF domain R3-SCP,3.88 log2 enrichment (interaction score)
same,binding signal,PUM1 PUF domain R3-FRR,5.43 log2 enrichment (interaction score)
same,binding signal,PUM1 PUF domain R3-GIR,3.07 log2 enrichment (interaction score)
same,binding signal,PUM1 PUF domain R3-AAE,3.07 log2 enrichment (interaction score)
same,binding signal,PUM1 PUF domain R3-TRC,2.14 log2 enrichment (interaction score)
GGCUAGAACUAGUGGAUCCCCCGGCGCCCGGCGGCUCGAGCCCGGGUAAGUGCAAAUAGUCUGCAUGCCGCCGGGCGCCAUGCCUGCAGGUCGACUCUAGAAAACAUG,binding signal,PUM1 PUF domain R6-VFK,1.94 log2 enrichment (interaction score)
GGCUAGAACUAGUGGAUCCCCCGGCGCCCGGCGGCUCGAGCCCGGGUAAGUGUAAAUAGUCUGCAUGCCGCCGGGCGCCAUGCCUGCAGGUCGACUCUAGAAAACAUG,binding signal,PUM1 PUF domain R4-EHG,2.3 log2 enrichment (interaction score)
same,binding signal,PUM1 PUF domain R4-SRG,4.42 log2 enrichment (interaction score)
same,binding signal,PUM1 PUF domain R6-VFK,3.04 log2 enrichment (interaction score)
same,binding signal,PUM1 PUF domain R3-TRC,3.26 log2 enrichment (interaction score)
same,binding signal,PUM1 PUF domain R5-LHD,3.18 log2 enrichment (interaction score)
same,binding signal,PUM1 PUF domain R6-SFK,6.49 log2 enrichment (interaction score)
same,binding signal,PUM1 PUF domain R3-LYI,4.35 log2 enrichment (interaction score)
same,binding signal,PUM1 PUF domain R4-RMQ,3.34 log2 enrichment (interaction score)
